# Compound activity deposited in PubChem BioAssay by Johns Hopkins Ion Channel Center.
# The list is not random: actives were taken first. Their share in the collection is about 2.3%.
# CHT block = inhibitors of human choline transporter CHT | B-score at 10 µM | CHT-expressing cells, membrane potential dye, choline response; hits give low values | hit rate 0.86% among 310,000 | High affinity choline transporter 1 (Homo sapiens), Q9GZV3;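 active = B-score over 3 SD under the library average, and starting fluorescence ratio not unusually high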;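 also: choline stimulus applied at its EC90 after an EC20 pre-addition; B-score computed on integrated fluorescence ratio after choline addition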
# ANO1 activ = TMEM16A chloride channel activators or potentiators, primary screen, cell-based, HTS | HEK293 TMEM16A/YFP-H148Q/I152L, iodide quench fluorescence; hits give low values | B-score at 10 µM | hit rate 0.3% among 340,000 | AID 623877, 2012;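 active = fluorescence-ratio B-score plate-corrected deviation score at least 3 library SD below zero, with starting fluorescence score within 5 deviations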;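 also: channel opened by trigger with iodide after compound preincubation; score built on the fluorescence ratio of max minus min over baseline; more negative score means more quench and so TMEM16A activation or potentiation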
# CHT allo act = CHT positive allosteric modulators, primary screen, cell-based, membrane potential dye, choline EC20. B-score at 10 µM. High affinity choline transporter 1 (Homo sapiens), Q9GZV3. hit rate 0.49% among 310,000. CHT-expressing cells; hits give high values; LV-AA mutant CHT in HEK293 cells;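 active = initial fluorescence not abnormally high and integrated response B-score, plate-corrected, over 3 SD above library mean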
# TMEM16A inh = TMEM16A chloride channel inhibitors, primary screen, cell-based, HTS. hit rate 1.2% among 310,000. normalized B-score (activity score, 25-100; higher = stronger inhibition) at 10 µM. Anoctamin-1 (Mus musculus), Q8BHY3. HEK293 TMEM16A/YFP iodide influx fluorescence, ionomycin. AID 588511, 2011;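 active = ratio plate-corrected score three or more library SD toward inhibition, starting fluorescence score within five deviations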;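 also: score derived from kinetic fluorescence span divided by baseline fluorescence per well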
# TMEM16A reconf = TMEM16A chloride channel inhibitors, confirmation, cell-based, re-confirmation | shares compounds with TMEM16A inh | HEK293 TMEM16A/YFP-H148Q, iodide quench fluorescence; ionomycin added to raise cell calcium | inhibition, % at 10 µM | hit rate 39% among 2,300;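 active = mean duplicate percent inhibition, scaled so buffer wells are 0 and the reference blocker 100, over three buffer SD above buffer mean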
# HEK293 Ca mobil = calcium mobilization in TMEM16A/YFP HEK293 cells, confirmation, counter-screen for TMEM16A inhibitor project; shares compounds with TMEM16A inh; Fluo4 calcium mobilization; calcium response (% of ionomycin), % at 10 µM; hit rate 2% among 2,300; AID 652231, 2013;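 active = duplicate-averaged calcium signal over 20% of the ionomycin maximum, relative to buffer baseline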;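 also: each well's signal is peak minus trough fluorescence divided by its pre-addition baseline; 0% = buffer wells and 100% = ionomycin wells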
# Parental YFP cnt = iodide YFP quench changes in parental YFP-HEK293, counter-screen for TMEM16A inhibitor project, cell-based | shares compounds with TMEM16A inh | 2,300 tested, under 10 active | ionomycin | YFP ratio F(max-min)/F0 at 10 µM;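 active = yellow fluorescent protein signal ratio exceeding the buffer control mean by over 5 SD of those controls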;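 also: ratio is mean of duplicate wells from kinetic YFP trace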
# ClC-1 rat inh = ClC-1 chloride channel inhibition, selectivity assay for TMEM16A inhibitor project, cell-based, voltage-dependent ClC-1; ratio percent, % at 10 µM; 2,300 tested, under 10 active; shares compounds with TMEM16A inh; CHO ClC-1-YFP, iodide influx fluorescence quench; iodide control reads 0, buffer control 100;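 active = duplicate-mean ratio percent above the mean of iodide-only control wells, which defines zero, plus 5 of their SD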;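 also: higher percent means stronger block of ClC-1 iodide influx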
# Target sequence (P35524 whole entry, looked up): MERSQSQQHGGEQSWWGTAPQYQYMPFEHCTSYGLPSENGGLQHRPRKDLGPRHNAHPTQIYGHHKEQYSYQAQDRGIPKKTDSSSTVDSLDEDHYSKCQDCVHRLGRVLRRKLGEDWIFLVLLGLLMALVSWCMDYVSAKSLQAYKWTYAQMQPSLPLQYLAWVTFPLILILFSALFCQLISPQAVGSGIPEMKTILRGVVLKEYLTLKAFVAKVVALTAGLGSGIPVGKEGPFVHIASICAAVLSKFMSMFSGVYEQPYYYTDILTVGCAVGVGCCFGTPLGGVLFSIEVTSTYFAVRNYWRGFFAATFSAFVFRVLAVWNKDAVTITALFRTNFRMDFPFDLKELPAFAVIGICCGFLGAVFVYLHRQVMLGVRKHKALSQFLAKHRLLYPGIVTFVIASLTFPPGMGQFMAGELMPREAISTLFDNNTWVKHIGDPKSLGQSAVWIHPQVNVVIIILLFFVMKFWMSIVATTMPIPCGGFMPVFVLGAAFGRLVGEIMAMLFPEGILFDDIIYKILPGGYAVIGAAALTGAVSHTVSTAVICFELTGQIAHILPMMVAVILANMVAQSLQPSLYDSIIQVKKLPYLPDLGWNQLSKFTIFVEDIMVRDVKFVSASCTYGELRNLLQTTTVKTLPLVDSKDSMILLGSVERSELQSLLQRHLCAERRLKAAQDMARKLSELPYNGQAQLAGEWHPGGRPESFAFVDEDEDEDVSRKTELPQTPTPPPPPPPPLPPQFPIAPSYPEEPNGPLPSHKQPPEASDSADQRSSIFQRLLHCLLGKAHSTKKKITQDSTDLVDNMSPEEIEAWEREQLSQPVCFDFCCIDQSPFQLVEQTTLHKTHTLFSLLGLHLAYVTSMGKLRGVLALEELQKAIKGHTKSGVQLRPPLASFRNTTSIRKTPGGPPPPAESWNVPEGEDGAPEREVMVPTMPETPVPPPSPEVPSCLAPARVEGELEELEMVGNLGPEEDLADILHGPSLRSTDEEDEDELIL
# Active calls of the source: *; i = inactive; nt = not tested or not shown.
SMILES,CHT block,ANO1 activ,CHT allo act,TMEM16A inh,TMEM16A reconf,HEK293 Ca mobil,Parental YFP cnt,ClC-1 rat inh
COc1cc(C(=O)N2CCCN(c3nc4cc(C)ccc4cc3C#N)CC2)cc(OC)c1OC,i,nt,i,i,nt,nt,nt,nt
CC1CCCN(C(=O)C(C)Sc2nc(-c3ccccc3)cc(C(F)(F)F)n2)C1 (stereo unspecified),i,i,i,100*,i,i,-1.08,-15.5
O=c1[nH]c(=O)n(Cc2ccco2)c2c1C(C(F)(F)F)(C(F)(F)F)N=C(CCc1ccccc1)N2,i,i,i,i,nt,nt,nt,nt
COc1ccc(S(=O)(=O)N2CCOC2CNC(=O)C(=O)NCCN2CCOCC2)cc1 (stereo unspecified),i,i,i,i,nt,nt,nt,nt
COc1ccc(N2CCN(c3ncccc3C#N)CC2)cc1,i,i,i,i,nt,nt,nt,nt
Cc1nc(SCc2ccc(Cl)c(Cl)c2)ncc1C(=O)O,i,i,i,25*,22.0%*,i,-0.733,-5.0
CC(C)NC(=O)c1ccc(NC(=O)CC2SC(N3CCCC3)=NC2=O)cc1 (stereo unspecified),nt,i,nt,nt,nt,nt,nt,nt
COCCn1c(-c2ccc(Br)cc2)csc1=Nc1cccnc1,i,i,i,25*,33.5%*,i,-1.01,-19.5
COc1ccc(C(=O)Oc2cccc(Nc3ncnc4ccccc34)c2)cc1OC,i,i,i,i,nt,nt,nt,nt
C=CCn1c(SCc2cccc(OC)c2)nnc1-c1ccncc1,i,i,i,i,nt,nt,nt,nt
Cc1ccc(COc2ccccc2C(=S)N2CCCC2)cc1,i,i,i,25*,i,i,-0.941,-6.5
Cc1cc2n(n1)C(c1cn(-c3ccccc3)nc1C)Nc1c(C)cccc1-2 (stereo unspecified),i,i,i,i,i,i,-1.39,-5.0
CN(C)S(=O)(=O)c1cccc(-c2nnc(SCCNCCO)n2-c2ccc(F)cc2)c1,i,i,i,i,nt,nt,nt,nt
Cc1cc(NC(C)c2ccccc2)n2ncc(-c3ccccc3)c2n1 (stereo unspecified),i,i,i,100*,i,i,-0.934,-6.5
Cc1cccc(N2CCN(C(=O)CN3CCOc4ccccc43)CC2C)c1 (stereo unspecified),i,i,i,25*,i,i,-1.05,-12.0
CC(=O)c1ccc(OCCCC(=O)Nc2cc(S(=O)(=O)N(C)C)ccc2C)cc1,i,i,i,i,nt,nt,nt,nt
COc1cccc(NC(=O)C2CCN(Cc3cnn(-c4ccccc4)c3-n3cccc3)CC2)c1,i,i,i,25*,i,i,-1.38,-9.0
Cc1c(-c2c(C#N)c(N)nc3c2CCCCCC3)cnn1C,i,i,i,i,nt,nt,nt,nt
Cc1ccsc1C(=O)OCc1csc(-c2ccccc2)n1,i,i,i,100*,16.5%*,i,-1.09,-4.5
Cc1noc(C)c1COc1cccc(C(=O)NCCc2c[nH]c3ccccc23)c1,i,i,i,25*,i,i,-1.14,-3.0
CCc1ccc(NSc2ccccc2[N+](=O)[O-])cc1,i,i,i,25*,i,i,-1.2,-2.0
Cc1cccc(-c2nc(CN3CCCC(C(=O)NC4CCCCCC4)C3)c(C)o2)c1 (stereo unspecified),i,i,i,i,nt,nt,nt,nt
COc1ccc(C2C(C(=O)N3CCN(c4ccccc4)CC3)c3ccccc3C(=O)N2C)cc1OC (stereo unspecified),i,i,i,100*,i,i,-1.1,-30.0
CCOc1cc(C(=S)N2CCC(O)CC2)ccc1OS(=O)(=O)c1ccc(Br)cc1,i,i,i,25*,i,i,-1.21,-11.0
Cc1nn(Cc2ccc(C(=O)Nc3nc4c(C)cccc4s3)o2)c(C)c1Br,i,i,i,100*,i,i,-1.16,5.5
SMILES,CHT block,ANO1 activ,CHT allo act,TMEM16A inh,TMEM16A reconf,HEK293 Ca mobil,Parental YFP cnt,ClC-1 rat inh
CCc1cc(C(=O)COc2ccc(F)cc2)c(O)cc1O,i,i,i,100*,20.5%*,i,-0.795,-4.5
CC(=O)c1c(C)nn(CC(O)COc2ccc3c(c2)CCC3)c1C (stereo unspecified),i,i,i,25*,i,i,-1.07,-6.5
CCN(C(=S)NCc1ccccc1)c1cccc2ccccc12,i,i,i,25*,i,i,-1.21,-8.5
Clc1ccc(-c2csc(=Nc3cccnc3)n2CCCn2ccnc2)cc1Cl,i,i,i,i,nt,nt,nt,nt
O=S(=O)(c1ccc2c(c1)OCCO2)N1CCC(O)(c2ccc(Cl)cc2)CC1,i,i,i,100*,i,i,-1.05,-0.5
O=C(CCCOc1ccc(Cl)cc1)N1CCOCC1,i,i,i,i,nt,nt,nt,nt
COc1cc(OC)c(NC(=S)NCc2ccccc2)cc1Cl,i,i,i,i,nt,nt,nt,nt
CC(Oc1ccc(Cl)cc1)c1ccnn1S(=O)(=O)c1ccccc1 (stereo unspecified),i,i,i,100*,32.0%*,i,-1.14,-12.5
COc1ccc(Cn2c(CCC(=O)Nc3ccc(CC#N)cc3)nc3cccnc32)cc1,i,i,i,25*,i,i,-1.07,-6.0
Cc1ccc(NC(=O)CN(C)CC(=O)N(CC(C)C)c2c(N)n(CC(C)C)c(=O)[nH]c2=O)c(C)c1,nt,i,nt,nt,nt,nt,nt,nt
Cc1ccc(N/C(N)=N/c2nc(C)cc(N3CCCCC3)n2)c(C)c1,i,-6.34*,i,100*,62.5%*,i,-0.918,-29.0
CC12CCC(C(=O)N(c3nccs3)C1=O)C2(C)C (stereo unspecified),nt,i,nt,nt,nt,nt,nt,nt
CCC1CCCCN1S(=O)(=O)c1ccc(NC(=O)c2ccncc2)cc1 (stereo unspecified),i,i,i,25*,22.0%*,i,-0.956,-14.5
O=C(O)c1ccc2c(=O)n(Cc3ccccc3)c(SCc3ccc([N+](=O)[O-])cc3)nc2c1,i,i,i,25*,19.0%*,i,-1.12,-4.5
OC1CCN(C(=S)Nc2ccc(Oc3ccccc3)cc2)CC1,i,i,i,i,nt,nt,nt,nt
